From PubChem
Shown are actives, neighbours in structure and some others; about 19% of the full set was active somewhere.
HT1080 IDH1KD tx = toxicity to HT-1080 IDH1 knockdown cells (counter line) | AID 686971 | Potency, µM (highest dose often 46.1 µM), for the others: at the highest dose activity, negative = toxicity, usual class: cytotoxic | HT-1080 IDH1 knockdown viability, ATP luminescence, 48 h | 360,000 compounds, 2% hits;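 note: potency is the fitted concentration of half-maximal effect; 0% = DMSO wells and -100% = cell-free medium wells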
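In this qHTS, HT-1080 cells depleted of IDH1 are exposed for 48 h at 37 °C to compound titrations. Toxicity is scored from CellTiter-Glo luminescence, with DMSO as full viability and medium alone as none.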
TDP1 cell noCPT = qHTS for Inhibitors of human tyrosyl-DNA phosphodiesterase 1 (TDP1): qHTS in cells in absence of CPT. Potency, µM (titrated, usually from 46.2 µM), for inactives: at the highest dose activity change, negative = growth inhibition, hits mostly inhibitors. AID 686978, 2013. 420,000 compounds, 15% hits. DT40 Tdp1-/- hTDP1 cells, no CPT, ATP luminescence, 48 h; note: potency is the fitted concentration of half-maximal effect; nearly all actives have a fitted effect of over 55% in size
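No-CPT arm: Tdp1-/-;hTDP1 DT40 cells (400/well) plus compounds, incubated ≥48 hr at 37 °C. Readout CellTiter-Glo luminescence.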
HT1080-NT tox = kills 2HG-producing HT-1080-NT fibrosarcoma cells | HT-1080-NT fibrosarcoma viability, CellTiter-Glo ATP luminescence, 48 h | Potency, µM (doses to about 46.1 µM), inactives show top-dose activity, negative = less viability, hits mostly cytotoxic | 360,000 compounds, 1.6% hits | AID 686970;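 note: NT is the 2HG producing partner of a matched IDH1 knockdown line; potency is the fitted concentration of half-maximal effect; 0% = DMSO-treated cells and -100% = media-only wells without cells; nearly all actives have a fitted effect of over 55% in size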
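Toxicity toward the 2HG-producing NT line was scored as %Activity, normalised to DMSO and no-cell wells, from CellTiter-Glo luminescence after 48 hours' treatment.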
uPA generation = cell surface uPA generation inhibition | AID 540303 | 330,000 compounds, 0.31% hits | cell surface uPA generation assay, qHTS | Potency, µM (doses to about 38.3 µM), without a hit: top-dose activity change, negative = inhibition, usual class: inhibitors; active = well fitted inhibition curve with a large enough effect; inconclusive = small, poorly fitted or top-dose-only effect; inactive = no such curve, though single readings can be large or run the other way; tested in mouse RAW 264.7 cells; note: potency is the fitted concentration of half-maximal effect; nearly all actives have a fitted effect of over 55% in size
IL-1B inflam inh = inflammasome signaling inhibition, IL-1 beta readout | THP-1 LPS/ATP IL-1B secretion, AlphaLISA, 16 h; stronger effect = lower value | activity change, % at 57.5 µM | 360,000 compounds, 4.7% hits | AID 743279; in the data active = activity change below about -50%; inconclusive = mostly about -30% to -49%
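Secreted IL-1B measured by AlphaLISA bead assay after 16 h compound exposure of THP-1 cells; compounds (final up to 57.5 uM) added 1 h before LPS (250 ng/mL) and ATP (1.25 mM) stimulation; lower signal means less secretion.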
TDP1 cell CPT = growth inhibition of DT40 Tdp1-/-;hTDP1 cells with camptothecin (screen for TDP1 inhibitors) | chicken DT40 Tdp1-/-;hTDP1 cells + 20 nM CPT, ATP luminescence, 48 h | 420,000 compounds, 12% hits | Potency, µM (top dose mostly 46.2 µM), inactives show top-dose activity change, negative = growth inhibition, hits mostly inhibitors; note: potency is the fitted concentration of half-maximal effect; nearly all actives have a fitted effect of over 55% in size
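Cell growth measured by CellTiter-Glo luminescence after a minimum 48 h, 37 C compound exposure with 20 nM CPT in Tdp1-knockout DT40 cells stably expressing hTDP1, seeded 400/well; qHTS titration format.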
* = called active by the depositor. Unless noted, calls come from the whole dose curve; as a rule, active = well fitted curve in the direction sought with a large enough effect; inconclusive = small, poorly fitted or top-dose-only effect, or another doubt; inactive = no such curve, though single readings can be large; an effect the other way counts as inactive or inconclusive. Unless noted, % is set by controls: 0 for no effect and ±100 for the full control effect.

What do the screens show for `Cc1cccc(N2CCN(C(=O)C3CCN(S(=O)(=O)c4c(C)noc4C)CC3)CC2C)c1` (stereo not drawn)?
HT1080 IDH1KD tx: 0%; TDP1 cell noCPT: 9.2µM*; HT1080-NT tox: -6%; uPA generation: -6%; IL-1B inflam inh: 4; TDP1 cell CPT: 8.2µM*

Results for COc1cccc2c1C(=O)/C(=C\c1ccc(N(C)C)cc1)C2 ?
TDP1 cell noCPT: 11µM*; TDP1 cell CPT: inconclusive

How did Cc1cccc(C(O)c2ncc(-c3cccc(C(F)(F)F)c3)[nH]2)c1C (stereo not drawn) do in these assays?
HT1080 IDH1KD tx: inconclusive; TDP1 cell noCPT: inconclusive; HT1080-NT tox: -24%; IL-1B inflam inh: -12; TDP1 cell CPT: inconclusive

How did Nc1cc(N)c(OCC(F)(F)F)cc1OCC(F)(F)F do in these assays?
HT1080 IDH1KD tx: -6%; TDP1 cell noCPT: 9.2µM*; HT1080-NT tox: -3%; uPA generation: 4%; IL-1B inflam inh: -5; TDP1 cell CPT: 2.6µM*

How did COc1cccc(N2CCN(C(=S)Nc3ccccc3OC)CC2)c1 do in these assays?
HT1080 IDH1KD tx: 8%; TDP1 cell noCPT: -7%; HT1080-NT tox: 14%; uPA generation: -1%; IL-1B inflam inh: 16; TDP1 cell CPT: 19%

What do the screens show for `Cc1cc(C(=O)NCC(=O)OCC(=O)N(C(C)C)C(C)C)ccc1[N+](=O)[O-]`?
HT1080 IDH1KD tx: 11%; TDP1 cell noCPT: 2%; HT1080-NT tox: 9%; uPA generation: -13%; IL-1B inflam inh: 26; TDP1 cell CPT: -5%

How did N#Cc1cccc(C=C(C(=O)c2ccccc2)c2ccccc2)c1 do in these assays?
HT1080 IDH1KD tx: inconclusive; TDP1 cell noCPT: 19µM*; HT1080-NT tox: 26µM*; TDP1 cell CPT: 12µM*

Results for Cc1ccc(CNS(=O)(=O)c2cc3[nH]c(=O)c(=O)[nH]c3cc2C)cc1 ?
TDP1 cell noCPT: -5%; TDP1 cell CPT: 6%

How did CCc1c(C(C)=O)oc2ccc3c(C)cc(=O)oc3c12 do in these assays?
HT1080 IDH1KD tx: 0%; TDP1 cell noCPT: inconclusive; HT1080-NT tox: -5%; uPA generation: 5%; IL-1B inflam inh: -10; TDP1 cell CPT: -5%

Results for COc1cnc(-c2cccc(C(F)(F)F)c2)c(NC(=O)c2cc3ccccc3s2)n1 ?
HT1080 IDH1KD tx: 21%; TDP1 cell noCPT: 10µM*; HT1080-NT tox: -2%; IL-1B inflam inh: -7; TDP1 cell CPT: 18µM*

How did S=C1NC2(CCCCC2)NN1c1ccccc1 do in these assays?
HT1080 IDH1KD tx: inconclusive; TDP1 cell noCPT: inconclusive; HT1080-NT tox: inconclusive; uPA generation: -1%; IL-1B inflam inh: 22; TDP1 cell CPT: 23%

How did O=C(CCN1CCc2ccccc2C(c2ccccc2)C1)c1ccc2c(c1)OCCO2 (stereo not drawn) do in these assays?
HT1080 IDH1KD tx: inconclusive; TDP1 cell noCPT: 3.3µM*; HT1080-NT tox: inconclusive; uPA generation: -8%; IL-1B inflam inh: -20; TDP1 cell CPT: 3.3µM*

How did CCOC(=O)C(=O)c1c(C)cc2ccccn12 do in these assays?
HT1080 IDH1KD tx: 19%; TDP1 cell noCPT: 8%; HT1080-NT tox: 19%; uPA generation: 14%; IL-1B inflam inh: -12; TDP1 cell CPT: -14%

What do the screens show for `Cc1ccc(S(=O)(=O)N2CC(O)C[C@H]2C(=O)OCC(=O)c2ccccc2)cc1` (stereo partly drawn)?
HT1080 IDH1KD tx: 5%; TDP1 cell noCPT: 2%; HT1080-NT tox: 7%; uPA generation: 1%; IL-1B inflam inh: -1; TDP1 cell CPT: 4%

What do the screens show for `Cc1cc(C(=O)NC2CC(C)(C)Cc3c2cnn3-c2ccccc2C)c(C)o1` (stereo not drawn)?
HT1080 IDH1KD tx: -23%; TDP1 cell noCPT: -28%; HT1080-NT tox: -8%; uPA generation: 2%; IL-1B inflam inh: -19; TDP1 cell CPT: inconclusive

Results for COc1ccccc1NC(=O)CN1CCN(c2ccc(Cl)cc2)CC1 ?
HT1080 IDH1KD tx: 0%; TDP1 cell noCPT: 16µM*; HT1080-NT tox: -3%; uPA generation: -5%; IL-1B inflam inh: 22; TDP1 cell CPT: 21µM*

What do the screens show for `c1ccc(CC2CCN(c3nc4ccccc4n4nnnc34)CC2)cc1`?
HT1080 IDH1KD tx: -8%; TDP1 cell noCPT: inconclusive; HT1080-NT tox: -6%; uPA generation: 12%; IL-1B inflam inh: 17; TDP1 cell CPT: -25%

What do the screens show for `CCCCCSc1nnc2c(n1)[nH]c1c(C)cccc12`?
TDP1 cell noCPT: 2.9µM*; TDP1 cell CPT: 9.2µM*

How did CCc1nc2c(OCc3ccc(F)cc3)cccn2c1N(C)C(=O)c1ccc(C)cc1 do in these assays?
HT1080 IDH1KD tx: -19%; TDP1 cell noCPT: inconclusive; HT1080-NT tox: -20%; IL-1B inflam inh: -4; TDP1 cell CPT: 15µM*

What do the screens show for `O=c1ccn2c(n1)SC(c1ccccc1)C2` (stereo not drawn)?
HT1080 IDH1KD tx: 2%; TDP1 cell noCPT: 10%; HT1080-NT tox: 1%; IL-1B inflam inh: 1; TDP1 cell CPT: -2%

Results for O=C(OCc1cn([C@@H]2CN(C(=O)C3CCCCC3)[C@@H](c3ccc(Cl)cc3)C[C@H]2O)nn1)c1ccccc1 ?
HT1080 IDH1KD tx: -2%; TDP1 cell noCPT: inconclusive; HT1080-NT tox: -2%; IL-1B inflam inh: 4; TDP1 cell CPT: -26%

What do the screens show for `COCCNC(=O)C(=O)Nc1ccc2c(c1)N(S(=O)(=O)c1cccs1)CCC2`?
HT1080 IDH1KD tx: 6.5µM*; TDP1 cell noCPT: 1.5µM*; HT1080-NT tox: inconclusive; uPA generation: -10%; IL-1B inflam inh: 22; TDP1 cell CPT: 1.8µM*

What do the screens show for `CCOc1ccc(Cl)cc1-c1cc(C(=O)Nc2ccc(F)cc2)[nH]n1`?
HT1080 IDH1KD tx: inconclusive; TDP1 cell noCPT: 16µM*; HT1080-NT tox: inconclusive; IL-1B inflam inh: -21; TDP1 cell CPT: inconclusive

What do the screens show for `O=C(NC(=S)Nc1ccc(N2CCCCC2)c(Cl)c1)c1cccs1`?
HT1080 IDH1KD tx: 4%; TDP1 cell noCPT: 5.8µM*; HT1080-NT tox: 5%; uPA generation: 0%; IL-1B inflam inh: 7; TDP1 cell CPT: 7.3µM*

What do the screens show for `Cc1ccc(C)c(NC(=O)c2cnn(-c3cccc(F)c3)c2C2CCN(C(=O)OC(C)(C)C)CC2)c1`?
TDP1 cell noCPT: 23µM*; TDP1 cell CPT: inconclusive

What do the screens show for `COc1ccc(OC)c(CCNC(=O)CCCn2c(=O)c3cccn3c3ccccc32)c1`?
TDP1 cell noCPT: 21µM*; TDP1 cell CPT: 18µM*

Results for CCOC(=O)C1C(=O)NC(C(=O)OCC)(C(=O)OCC)C1C(C)CC (stereo not drawn) ?
HT1080 IDH1KD tx: -20%; TDP1 cell noCPT: 1%; HT1080-NT tox: 0%; uPA generation: 2%; IL-1B inflam inh: -5; TDP1 cell CPT: 5%
